DUSP3 inh: blocks human VHR1 dual specificity phosphatase; P51452; recombinant VHR phosphatase, pNPP absorbance; inhibition, % at 13.3 µM; 290,000 tested, 0.52% active; AID 1654; in the data active = inhibition above about 50%
Target sequence (P51452 whole entry, looked up): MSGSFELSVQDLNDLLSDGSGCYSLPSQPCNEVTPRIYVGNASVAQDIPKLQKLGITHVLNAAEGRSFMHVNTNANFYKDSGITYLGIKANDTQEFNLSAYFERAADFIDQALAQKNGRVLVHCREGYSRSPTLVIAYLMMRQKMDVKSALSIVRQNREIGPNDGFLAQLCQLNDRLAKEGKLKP
RN4220 kill: kills Staphylococcus aureus RN4220; S. aureus RN4220 growth, OD600, 16 h; inhibition, % (concentration not given with the values); 330,000 tested, 0.33% active; AID 1259311; in the data active = inhibition above about 85%;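 also: plate controls were untreated cells for no effect and reference antibiotic for full effect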
PrPC surface inh: reduces human prion protein on the cell surface; P04156; cell surface PrPC, TR-FRET read-out; inhibition, % at 13.8 µM; 370,000 tested, 0.43% active; AID 720596; in the data active = inhibition above about 24%; also: 0% = median of the test wells and 100% = reference compound wells
PfHsp40 rescue: rescue of PfHsp40-mediated yeast toxicity; growth rescue, % at 12.5 µM; 340,000 tested, 0.68% active; S. cerevisiae expressing PfHsp40, growth rescue, ATP luminescence; AID 504582; in the data active = growth rescue above about 28%, passing the limit was not always enough;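 also: yeast W303a lacking pdr1 and pdr3 grown in galactose medium; growth measured after three days at 30 °C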
ugtP null kill: kills S. aureus RN4220 lacking UgtP; S. aureus RN4220 ugtP deletion, OD600 growth, 16 h; growth inhibition, % (concentration not given with the values); 330,000 tested, 0.54% active; in the data active = growth inhibition above about 68%;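 also: plate controls were untreated wells for no effect and antibiotic for full effect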
* hit, by the source's call; ? = inconclusive; . = no result given. Hits are enriched below; roughly 1.8% of the tested compounds scored in any of these assays.

SMILES	DUSP3 inh	RN4220 kill	PrPC surface inh	PfHsp40 rescue	ugtP null kill
CCC(C)N(C(=O)COC(=O)c1cc([N+](=O)[O-])ccc1N1CCOCC1)C1CCS(=O)(=O)C1 (stereo not given)	.	4	-7	7	7
CCc1ccc(NC(=O)CSc2ccccn2)cc1	16	4	7	62*	18
Cc1ccc(C(NC(=O)C(C)C)c2cc([N+](=O)[O-])c3cccnc3c2O)cc1 (stereo not given)	1	92*	-5	-1	95*
Cc1ccc(S(=O)(=O)N2[C@@H](c3cccc(Cl)c3)C(C(=O)O)=CC[C@H]2c2cccc(Cl)c2)cc1	.	.	4	12	.
CCOc1ccc(-c2c(C(=O)NN=Cc3ccoc3)nnn2-c2nonc2N)cc1	.	4	.	.	13
ON=Cc1cc(Br)ccc1OCc1ccccc1F	.	6	.	.	87*
Cc1nn(-c2ccccc2)nc1C(=O)Nc1nnc(C(F)(F)F)s1	10	79	-1	1	86*
COC(=O)C1=C(c2cc3ccccc3s2)CC2CCC1N2C(=O)NC(C)C (stereo not given)	.	3	.	.	-6
O=C1NN(c2ccccc2)C(=O)/C1=C/c1ccc(Sc2cccc3ccccc23)o1	51*	2	8	-1	-12
CC(C)OC(=O)c1cc(NC(=S)Nc2ccc([N+](=O)[O-])cc2)cc(C(=O)OC(C)C)c1	5	100*	2	0	100*
Oc1c(Br)c(Br)c(Br)c(Br)c1Br	.	.	.	31*	.
COc1cccc(CN(C(=O)/C=C/c2ccc(Cl)cc2)C2CCS(=O)(=O)C2)c1 (stereo not given)	51*	6	10	1	7
Cc1[nH]nc(SCC(=O)NC2CCCCC2)c1[N+](=O)[O-]	54*	-1	-7	0	-9
COc1ccc(N(CC(=O)NC2CCCC2)C(=O)CCC(=O)Nc2nc(C)cs2)cc1OC	53*	1	9	-1	-3
COc1ccc(OCC(=O)NN=C2C=C(C)CC2)cc1	.	8	.	.	-4
COc1ccc(C2CC(=O)C=C(c3ccc(OC)nc3)C2)cc1 (stereo not given)	.	8	.	.	2
S=C(Nc1ccc(N2CCOCC2)cc1)Nc1ccc2nc(-c3ccco3)c(-c3ccco3)nc2c1	50*	10	-22	-2	-13
Cc1ccc(COc2ccc(Br)cc2/C=N/O)cc1	21	.	2	450*	.
CC(=O)c1c(C)[nH]c(C(=O)N2CCN(c3ccccn3)CC2)c1C	57*	4	-2	-1	1
Cc1ccccc1N1CCN(S(=O)(=O)C[C@]23CCC(CC2NC(=O)C(N)CCS(C)(=O)=O)C3(C)C)CC1 (stereo not given in full)	.	1	.	.	2
CC(=NNC(=O)Cc1ccc(Cl)cc1)c1ccccn1	.	12	.	.	-6
COc1ccc(Cn2c(O)c(/C=N/NC(=O)c3cccnc3)c3ccccc3c2=O)cc1	15	31	5	?	27
Cc1nc(N2CCC(C)CC2)c2c(C)c(C(=O)Nc3cccc(C(F)(F)F)c3)sc2n1	-2	4	-1	-1	-17
CN1CCN(C(=O)c2cc(COc3c(F)cccc3F)on2)CC1c1ccccc1 (stereo not given)	35	1	-11	80*	7
CCn1cc(C(=O)NCc2cccnc2)c(=O)c2cc(F)c(N3CCN(C(=O)c4ccco4)CC3)cc21	15	96*	17	-1	100*
SMILES	DUSP3 inh	RN4220 kill	PrPC surface inh	PfHsp40 rescue	ugtP null kill
N=c1c2c(n(Cc3ccc(Cl)c(Cl)c3)c3c1CCC3)CCCC2	19	91*	16	-2	99*
CC[C@@]12C(=O)N(c3ccc(C)cc3)C(=O)N1C(c1cccc(C)c1)C1C(=O)N(Cc3ccccc3)C(=O)C12 (stereo not given in full)	.	2	.	.	-12
COc1ccc2c(c1)C(C)=CC(C)(C)N2S(=O)(=O)c1ccc(Br)cc1	15	-2	17	22	86*
Oc1cc2c(cc1C(c1ccc(Cl)c(Cl)c1)N1CCCC1)OCO2 (stereo not given)	6	41	9	6	87*
CC(=NOC(=O)c1ccc(F)cc1)c1ccc(C)cc1	.	9	.	.	1
COc1ccc(C2C3C(=O)N(C(C)(C)C)C(=O)C3[C@]3(Cc4ccc(Cl)cc4)C(=O)N(c4cccc(F)c4)C(=O)N23)cc1 (stereo not given in full)	.	7	.	.	-5
CCc1ccc(C(=O)NNc2ccccc2F)cc1	5	2	21	-1	2
O=C(NN=Cc1ccc([N+](=O)[O-])s1)c1cncc(Br)c1	.	25	.	.	99*
O=C(Oc1c(CN2CCOCC2)cc(Cl)c2cccnc12)c1ccccc1Cl	13	5	0	-1	-1
O=C(NC(=S)Nc1ccc(S(=O)(=O)Nc2nccs2)cc1)c1ccc(F)c(F)c1	-10	14	7	-2	97*
COc1ccc(C(=O)NC(=S)NNC(=O)c2ccc(O)cc2)cc1[N+](=O)[O-]	22	11	-7	52*	-2
CC(C)OCCCn1c(=O)c2ccccc2n2c(CCC(=O)NC3CCN(Cc4ccccc4)CC3)nnc12	53*	0	-7	1	5

Screening results: PubChem, several laboratories
